ERb coact inh: ER-beta (human) coactivator binding inhibition; 86,000 tested, 1.3% active; inhibition, % at 25.6 µM; AID 633; TR-FRET ER-beta LBD / SRC1-Cy5 peptide binding; receptor agonist-loaded with 1 µM estradiol; Q92731;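 active = compounds whose percent inhibition of the receptor-coactivator binding signal exceeds about 50% in the single-dose screen, limit read from the data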
ERa coact pot: ER-alpha (human) coactivator binding potentiation | P03372 | TR-FRET ERalpha-LBD/SRC-Cy5 coactivator binding, 2 h; 100 = basal binding, no effect | coactivator binding (% of control), % at 25.6 µM | 86,000 tested, 1.3% active | AID 639; in the data active = activity above about 200%;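 also: binding measured in presence of low estradiol as agonist stimulus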
ERa coact inh: ER-alpha (human) coactivator binding inhibition; TR-FRET ER-alpha LBD / SRC-1 peptide, estradiol-bound; inhibition, % at 25.6 µM; 86,000 tested, 1.7% active; in the data active = inhibition above about 50%
Smad3 FoxH1 inh: blocks human Smad3 binding to FoxH1 peptide. P84022. TR-FRET Smad3/Dy647-FoxH1 peptide binding, europium anti-His. inhibition, % at 25 µM. 88,000 tested, 0.29% active;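 active = compounds that reduce the energy-transfer binding signal between the protein and its labelled peptide by more than half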
Calb biofilm kill: kills Candida albicans biofilms; C. albicans biofilm + clotrimazole, Alamar Blue; inhibition, % at 6 µM; 85,000 tested, 0.14% active;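 active = inhibition above 20%; inactive = inhibition below 20%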;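 also: preformed 24 hr biofilms exposed to compound for 48 hr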
Hits are given with their value; 0 = inactive; - = not tested or not shown; [ ] = remark or other dose. The list is not random: actives were taken first. Their share in the collection is about 3.8%.

SMILES	ERb coact inh	ERa coact pot	ERa coact inh	Smad3 FoxH1 inh	Calb biofilm kill
CC(=O)c1c(COC(=O)c2cccnc2)nc2ccccc2[n+]1[O-]	57[fluorescence artefact?]	0	65[fluorescence artefact?]	0	0
O=C(CSc1nc2scc(-c3ccco3)c2c(=O)n1-c1ccccc1)NCC1CCCO1 (centres undefined)	54.8	0	62.1	0	0
O=C(CSc1nnnn1-c1ccc2c(c1)OCCO2)OC1CCCCC1	0	212.5	0	0	0
N#Cc1c2n(c(=S)n(-c3ccccn3)c1=O)CCCCC2	52[fluorescence artefact?]	0	0	0	0
O=C1c2ccccc2-c2c1cccc2C(=O)N1CCOCC1	56[fluorescence artefact?]	0	0	0	0
NCCN1C(=O)c2ccccc2[C@@]1(O)c1ccc(Cl)cc1	-	-	-	0	-
Cc1ccc(-c2nc3ccccc3n3nnnc23)cc1	0	0	0	0	0
COc1ccc2nc(NC(=O)CCc3nc(-c4ccccc4F)no3)sc2c1	0	204	0	0	0
COC(=O)c1ccccc1NC(=O)c1cc(-c2cccs2)on1	0	251.3[fluorescence artefact?]	0	0	0
CC(=O)N[C@@H]1CONC1=O	-	-	-	0	-
O=C(Cc1ccc(S(=O)(=O)N2CCCC2)s1)N1CCOCC1	0	0	0	0	0
Oc1c(Cl)cc(Cl)c2c1NCCC2	70[fluorescence artefact?]	0	89[fluorescence artefact?]	0	0
NC(=O)CSc1nc2scc(-c3ccco3)c2c(=O)n1-c1ccccc1	0	0	0	0	0
CCc1ccccc1NS(=O)(=O)c1ccc(SC)cc1	0	0	66[fluorescence artefact?]	0	0
O=c1c2c(-c3ccco3)csc2nc(SCc2cn3cccnc3n2)n1-c1ccccc1	0	0	67.2[fluorescence artefact?]	0	0
O=C(CSc1nc2c([nH]c3ccccc32)c(=O)n1-c1cccc(Cl)c1)N1CCOCC1	73[fluorescence artefact?]	0	91[fluorescence artefact?]	0	0
O[C@@H](C1=C/C(=C\c2ccncc2)c2ccccc21)c1ccncc1	-	-	-	76	-
O=C1C2=C(Nc3cc([N+](=O)[O-])ccc3N2)O[C@H]1c1ccc([C@H]2OC3=C(Nc4ccc([N+](=O)[O-])cc4N3)C2=O)cc1	-	-	-	0	-
COc1ccc(CN2C(=O)c3cccnc3C2Nc2cc(Cl)ccc2OC)cc1 (centres undefined)	0	357[fluorescence artefact?]	0	0	0
Cc1ccc(N=Cc2c(O)n(-c3ccc4c(c3)OCO4)c(=O)c3ccccc23)cc1	0	0	68.7	0	0
COC(=O)c1ccccc1NC(=O)c1noc2c1CCC2	87.3	0	89.1[fluorescence artefact?]	0	0
Cc1cc(C)n(-c2nc(SCCN(C)C)c3c4c(sc3n2)CCCC4)n1	0	0	0	0	0
C=CCNc1nc(NCc2ccccc2)c(C#N)c2c1CN(C)CC2	0	0	0	0	0
O=S(=O)(NCc1ccc(Cl)cc1)c1cnc[nH]1	0	0	0	0	0
NCS(=O)(=O)O	-	-	-	0	-
SMILES	ERb coact inh	ERa coact pot	ERa coact inh	Smad3 FoxH1 inh	Calb biofilm kill
CN(C)CCCN1c2ccccc2C(C)(C)c2ccccc21	-	-	-	0	-
COCCNS(=O)(=O)c1ccc2c(c1)C(=O)c1cc(S(=O)(=O)NCCOC)ccc1-2	55.0[fluorescence artefact?]	0	0	0	0
CCOC(=O)CSc1nc2cc(C(=O)OC)ccc2c(=O)n1CCN1CCOCC1	0	0	0	0	0
Cc1ccc2ccc(C3C(=O)c4ccccc4C3=O)nc2c1	0	395	0	0	0
CCN1CCc2c(C#N)c(NCc3ccccc3)nc(N(CC)CC)c2C1	0	675[fluorescence artefact?]	0	0	0
CCC(=Nc1ccc(N)cc1)C1=C(O)C(C(=O)OC)C(C)(C)CC1=O (centres undefined)	83[fluorescence artefact?]	0	0	0	0
O=C(NCCN1CCOCC1)NC1(C(F)(F)F)Oc2ccccc2O1	0	617[fluorescence artefact?]	0	0	0
COc1nc(-c2ccc(Cl)cc2)ccc1-c1noc(-c2ccco2)n1	0	376	0	0	0
CC(C)[C@](N)(C(=O)O)c1ccccc1	-	-	-	0	-
N#Cc1c(/N=C/c2ccco2)sc2c1CCC2	0	0	0	0	0
CSc1nc(N(CCO)CCO)c2sc3nc(-c4ccco4)c4c(c3c2n1)CCC4	83[fluorescence artefact?]	0	81[fluorescence artefact?]	0	0
Cc1cc2ncn(CC(=O)O)c2cc1C	-	-	-	0	-
COc1cccc(Cn2c(NCc3ccco3)nc3c2c(=O)n(C)c(=O)n3C)c1	0	0	0	0	0
O=C(Nc1cnn(Cc2ccc(Cl)cc2Cl)c1)c1cc(-c2cccs2)on1	0	0	51[fluorescence artefact?]	0	0

Bioassay records: PubChem, several laboratories
